We go through 93 compounds from PubChem BioAssay AID1626 (SRMLSC, 2009).

Among all 220,000 compounds or so, about 2,000 (0.91%) were called active. Roughly 2% stayed inconclusive and do not appear here. Cut-off read from the data, not from the text of the source: inconclusive = inhibition above about 80% without an active follow-up result; inactive = below that; test concentration not stated here. A selection follows. Results with a measured potency or affinity are listed apart.

The test is described as follows: M. tuberculosis H37Rv growth inhibitors, H37Rv strain (AID 1626).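 Note: bacteria incubated seven days before Alamar blue readout; 0% = bacteria only wells and 100% = bacteria with antibiotic wells.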 As to conditions: active compounds read high, concentration not given here.
A word on the inhibition: it is the relative decrease from the control value, in per cent. As for `COc1cccc(NC(=O)CSc2ncnc3c2cnn3Cc2ccccc2)c1`, the inhibition is -10.6% (inactive).

Take `NC(=S)NNC(=O)c1ccccc1Cl`: the inhibition is -8.81% (inactive).

Turning to `CC(C)(C)C(=O)Nc1nc(NC(=O)C(C)(C)C)nc(-c2ccccc2Cl)n1`, the inhibition is -0.83% (inactive).

`COc1ccc(Nc2ccc(N3C(=O)CCCC3=O)cc2[N+](=O)[O-])cc1OC`: the inhibition is -5.4% (inactive).

For `CCN1/C(=C\C(C)=O)Sc2ccc(OC)cc21`, the inhibition was -5.41% (inactive).

Consider `CC(=O)NCCNc1ccc([N+](=O)[O-])cn1`, for which the inhibition was -0.44% (inactive).

On to `CCOC(=O)N/N=C/c1cn(CCCOc2ccccc2)c2ccccc12`, for which the inhibition is 8.89% (inactive).

Turning to `C/C(=N/N1CCN(Cc2cccc3ccccc23)CC1)c1ccco1`, the inhibition was -5.28% (inactive).

Take `c1ccc2c(c1)N1CCN=C1N2CCN1CCCCC1`: the inhibition is -2.04% (inactive).

Consider `c1ccc2c(c1)N1CCCN=C1N2CCN1CCCCC1`, for which the inhibition was 1.49% (inactive).

Regarding `O=C(Nc1ccc2c(c1)OCO2)C1CCN(C(=O)c2cccs2)CC1`, the inhibition was 0.36% (inactive).

In the case of `O=c1oc(-c2cccc(Cl)c2)nc2c1cnn2-c1ccccc1`, the inhibition was 22.1% (inactive).

With `O=c1oc(-c2ccccc2)nc2c1cnn2-c1ccccc1`, the inhibition was 19.8% (inactive).

Turning to `N#C/C(=C\c1ccc(Cl)c([N+](=O)[O-])c1)c1ccccn1`, the inhibition was 6.45% (inactive).

With `CCOC(=O)c1c(NC(=O)CNCC(O)CO)sc(C)c1C` (stereo not drawn), the inhibition was 4.88% (inactive).

Regarding `O=C(Cn1cnc([N+](=O)[O-])n1)NC1CC1`, the inhibition is -0.97% (inactive).

On to `Nc1nc(Cl)cc(Sc2ccc(F)cc2)n1`, for which the inhibition was 4.27% (inactive).

Turning to `Nc1nc(Cl)cc(Sc2ccc3ccccc3c2)n1`, the inhibition was 8.65% (inactive).

Consider `Cc1cc(NC(=O)CSc2nc(N)c(NC(=O)c3ccccc3)c(=O)[nH]2)no1`, for which the inhibition is -1.25% (inactive).

As to `CCOC(=O)N1CCN(C/C(C)=C/c2ccccc2)CC1`, the inhibition was -4.4% (inactive).

In the case of `CCOC(=O)N1CCN(S(=O)(=O)/C=C/c2ccccc2)CC1`, the inhibition was -17.8% (inactive).

With `CC(C)(C)NS(=O)(=O)c1ccc(CCC(=O)Nc2ccc3c(c2)OCCO3)cc1`, the inhibition is -4.02% (inactive).

For `COc1ccccc1S(=O)Cc1ccc(C(=O)O)o1` (stereo not drawn), the inhibition was -6.58% (inactive).

Regarding `CN(C)[C@@H]1C(=O)C(C(N)=O)=C(O)[C@@]2(O)C(=O)C3=C(O)c4c(O)cccc4[C@@](C)(O)[C@H]3[C@H](O)[C@@H]12`, the inhibition was 11.9% (inactive).

For the compound `C=C1c2cccc(O)c2C(O)=C2C(=O)[C@]3(O)C(O)=C(C(N)=O)C(=O)[C@@H](N(C)C)[C@@H]3[C@@H](O)[C@H]12`, the inhibition is 1.79% (inactive).

Take `CN(C)[C@@H]1C(=O)C(C(N)=O)=C(O)[C@@]2(O)C(=O)C3=C(O)c4c(O)cccc4[C@@](C)(O)[C@H]3C[C@@H]12`: the inhibition is -3.76% (inactive).

On to `C[C@H]1c2cccc(O)c2C(O)=C2C(=O)[C@]3(O)C(O)=C(C(N)=O)C(=O)[C@@H](N(C)C)[C@@H]3[C@@H](O)[C@@H]21`, for which the inhibition was 63.7% (inactive).

`CCN(CC)c1nc2ccccc2[nH]c1=O`: the inhibition was -5.3% (inactive).

Consider `COc1ccc(C(=O)N/N=C/c2sc(=O)n(Cc3cccc(C(=O)O)c3)c2Cl)cc1`, for which the inhibition is -6.32% (inactive).

Regarding `O=C(NCc1cccc(Br)c1)C1CC(c2ccc(C(F)(F)F)cc2)=NO1` (stereo not drawn), the inhibition was 18.7% (inactive).

For the compound `O=C1/C(=C/c2ccc([N+](=O)[O-])cc2)C=C(c2ccccc2)N1c1ccccc1`, the inhibition was -2.05% (inactive).

`O=C(O)c1cccc(N2C(=O)/C(=C/c3ccc([N+](=O)[O-])cc3)C=C2c2ccccc2)c1`: the inhibition was 1.03% (inactive).

For `COCCCNC(=O)c1ccc(CS(=O)(=O)c2ccc(Br)cc2)o1`, the inhibition is -8.42% (inactive).

Regarding `Cc1nc(CNC(=O)CC2C(=O)NCCN2Cc2cccc(Oc3ccccc3)c2)cs1` (stereo not drawn), the inhibition was -3.5% (inactive).

For the compound `COc1cc2c(cc1OC)C(C)N(C(C)=O)CC2` (stereo not drawn), the inhibition was -6.23% (inactive).

Turning to `COC(=O)c1sccc1NC(=O)c1sccc1C`, the inhibition is 0.49% (inactive).

With `Cc1cc(C)c(NC(=O)c2cn3c4c(c(N5CCN(C)CC5)c(F)cc4c2=O)OCC3C)c(C)c1` (stereo not drawn), the inhibition is 9.11% (inactive).

Take `CCCCOc1ccc(C(=O)Nc2ccc(N3CCN(C)CC3)cc2)cc1`: the inhibition is 16.1% (inactive).

`COc1ccc(CCC(=O)Nc2cccc(Cl)c2)cc1`: the inhibition was 10.2% (inactive).

`Cc1nc2c(C)cccc2cc1C(=O)N/N=C/c1ccc(C(=O)O)cc1`: the inhibition was -1.57% (inactive).

`COC(=O)c1cccc(NC(=O)/C=C/c2cccc([N+](=O)[O-])c2)c1`: the inhibition is -2.96% (inactive).

Take `COC(=O)c1cccc(NC(=O)/C=C/c2ccc([N+](=O)[O-])cc2)c1`: the inhibition is 3.4% (inactive).

As to `Cc1ccc(NC(=O)/C=C/c2cccs2)c([N+](=O)[O-])c1`, the inhibition is -6.44% (inactive).

As for `Cc1cc(C)cc(NC(=O)/C=C/c2ccc([N+](=O)[O-])s2)c1`, the inhibition was 15.5% (inactive).

Regarding `Cc1ccc(NC(C)C(=O)N/N=C/c2ccc([N+](=O)[O-])s2)cc1` (stereo not drawn), the inhibition is 75% (inactive).

For the compound `O=C(/C=C/c1cccs1)Nc1ccc([N+](=O)[O-])cc1`, the inhibition was 4.49% (inactive).

With `CCCC(c1nnnn1C(C)(C)C)N1CCN(Cc2ccccc2OC)CC1` (stereo not drawn), the inhibition is -3.31% (inactive).

With `CCOC(=O)c1[nH]c(C)c(C(=O)NCc2cccnc2)c1C`, the inhibition was -1.85% (inactive).

`O=C(NCc1ccccn1)c1ccc(Cl)c(S(=O)(=O)Nc2ccccc2C(=O)NCc2ccccn2)c1`: the inhibition is -4.28% (inactive).

Consider `CCN1CCN(C(=O)c2cn(CCOC)c(=O)c3c2c2ccccc2n3C)CC1`, for which the inhibition was 2.91% (inactive).

In the case of `O=C(CCC1CCCN(C(=O)c2ccsc2)C1)N1CCN(c2ccccn2)CC1` (stereo not drawn), the inhibition is -1.82% (inactive).

Regarding `COc1cccc(OC)c1C(=O)NC(=S)Nc1ccc2c(c1)OCCO2`, the inhibition was 7.64% (inactive).

With `COC(=O)N/N=C/c1ccccc1`, the inhibition was 3.14% (inactive).

Turning to `CC(C)(C)OC(=O)N1CCN(C(=O)Nc2ccc3c(c2)OCCO3)CC1`, the inhibition was 3.99% (inactive).

In the case of `CC(=O)NC(CCS(C)(=O)=O)C(=O)Nc1cc(Cl)ccc1Cl` (stereo not drawn), the inhibition is 4.83% (inactive).

For `COc1ccccc1NC(=O)CN1C(=O)NC(CC(C)C)C1=O` (stereo not drawn), the inhibition is -11.7% (inactive).

On to `CCc1nnc(NS(=O)(=O)c2ccc(N=Cc3c(C)[nH]n(-c4ccc(Cl)cc4)c3=O)cc2)s1`, for which the inhibition was 12.1% (inactive).

On to `Cc1ccc(-n2[nH]c(C)c(C=Nc3ccc(S(=O)(=O)Nc4nccs4)cc3)c2=O)c(C)c1`, for which the inhibition is 45.6% (inactive).

`COc1ccc(NC(=O)CN(Cc2ccccc2)Cc2ccccc2)cc1S(N)(=O)=O`: the inhibition was 4.02% (inactive).

With `Cc1ccc(-c2nc(Cl)nc3ccccc23)cc1`, the inhibition was -2.37% (inactive).

For `Cc1ccc(Nc2nc(-c3ccncc3)nc3ccccc23)cc1`, the inhibition was -4.95% (inactive).

For the compound `CN(Cc1ccccc1)c1nc(-c2ccc([N+](=O)[O-])cc2)nc2ccccc12`, the inhibition was 0.45% (inactive).

Consider `O=[N+]([O-])c1ccc(-c2nc(NCc3ccccc3)c3ccccc3n2)cc1`, for which the inhibition was -2.12% (inactive).

Turning to `CC1(C(=O)N2CCN(c3ccccc3)CC2)CC1(Cl)Cl` (stereo not drawn), the inhibition was 0.45% (inactive).

Regarding `COCCCNC(=O)CSc1nc2sc(C(=O)OC)c(C)c2c(=O)n1N`, the inhibition was 7.98% (inactive).

As to `CN(C)C(=O)Cn1c(SCC(=O)N2CCCc3ccccc32)nc2ccccc21`, the inhibition is -5.91% (inactive).

`Cc1ccc(OCc2nc3c4c(ncn3n2)-c2ccccc2CC42CCCC2)cc1`: the inhibition was -1.61% (inactive).

On to `COc1ccc2c(c1)CCC/C2=N/OC(=O)c1ccccc1OC`, for which the inhibition was 10.5% (inactive).

Turning to `CCCSc1nc2c(=O)[nH][nH]c(=O)c2n1Cc1ccccc1`, the inhibition is -2.99% (inactive).

Consider `CCOC(=O)N1CCN(C(=O)CSc2nnc(-c3cc(OC)ccc3OC)o2)CC1`, for which the inhibition was 17.1% (inactive).

With `O=C(CSc1nnc(-c2ccccc2NC(=O)c2ccccc2)o1)OC1CCCCC1`, the inhibition was 61.5% (inactive).

For the compound `COC(=O)CSc1nnc(-c2ccccc2OC)o1`, the inhibition is 1.84% (inactive).

Turning to `COc1ccc(-c2nnc(SCC(=O)N3CCCCC3)o2)c(OC)c1`, the inhibition was 3.89% (inactive).

In the case of `O=C(Nc1ccccc1-c1nnc(SCc2ccccc2)o1)c1ccccc1`, the inhibition is 8.97% (inactive).

Take `CCOC(=O)CSc1nnc(-c2ccccc2OC)o1`: the inhibition is 10.6% (inactive).

On to `C#CCNC(=O)C1=C[C@@H](C)[C@H](CCCO)[C@@H](OCC)O1`, for which the inhibition is -2.73% (inactive).

In the case of `O=C(CCn1[nH]c(=O)c2ccccc2c1=O)NCCO`, the inhibition was -2.07% (inactive).

`COc1cccc(-c2nc(-c3ccc(NC(=O)c4ccncc4)cc3)no2)c1`: the inhibition was 7.98% (inactive).

On to `CC1(C)OC(=O)C(=NNc2ccc(Br)cc2)C(=O)O1`, for which the inhibition is 76.6% (inactive).

Consider `O=C1c2ccccc2C(=O)N1CCCCN(C(=O)c1cccc([N+](=O)[O-])c1)c1ccc(Cl)cc1`, for which the inhibition is -4.65% (inactive).

As to `O=C1c2ccccc2C(=O)N1CCCCN(C(=O)c1ccc([N+](=O)[O-])cc1)c1ccc(Cl)cc1`, the inhibition is -7.62% (inactive).

As for `CCOC(=O)C1(CCOc2ccccc2)CCN(Cc2ccc3c(c2)OCCO3)CC1`, the inhibition is -3.31% (inactive).

Regarding `O=c1[nH]c(=O)n(CCOc2ccc(Cl)cc2)cc1Br`, the inhibition was -3.97% (inactive).

Take `COCCNC(=S)N1CCC(c2nc(-c3ccc(F)cc3)no2)CC1`: the inhibition is -1.41% (inactive).

Take `CC1=Nc2ccccc2/C1=C/c1sc(=S)n(-c2cccc(C(=O)O)c2)c1O`: the inhibition is 4.52% (inactive).

Turning to `CC1=Nc2ccccc2/C1=C/c1sc(=O)n(CC(=O)N2CCCC2)c1O`, the inhibition is -8.48% (inactive).

With `CC(C)CN(CCC(=O)O)CC(C)C`, the inhibition is -0.69% (inactive).

For the compound `CCOC(=O)c1ccc(NCc2ccc3c(c2)OCO3)cc1`, the inhibition was 7.94% (inactive).

Regarding `CCOC(=O)c1cnc(-n2nc(C)cc2C)nc1Nc1ccccc1OC`, the inhibition was 25.4% (inactive).

As for `CCOC(=O)c1cnc(-n2nc(C)cc2C)nc1N1CC(C)OC(C)C1` (stereo not drawn), the inhibition is -1.14% (inactive).

With `CCOC(=O)c1cnc(-n2cc(C)cn2)nc1NCc1ccc2c(c1)OCO2`, the inhibition is 59.5% (inactive).

As to `CCOC(=O)c1cnc(-n2nc(C)cc2C)nc1NCCO`, the inhibition is 4.03% (inactive).

As for `CCOC(=O)c1cnc(-n2nc(C)cc2C)nc1Oc1ccccc1F`, the inhibition was -2.19% (inactive).
